Sampled rows, rich in hits. Any-hit rate of the full collection: about 7.3%.
FMDV antiviral: blocks foot and mouth disease virus. Potency, µM (titrated, usually from 57.9 µM), for the others: at the highest dose activity change, negative = inhibition, actives largely listed as inhibitors. 410,000 compounds, 1.2% hits. FMDV antiviral cell-based qHTS; calls by dose curve; tested in HEK293T cells; further: read-out not given here; potency means the concentration at half of the fitted maximal effect; nearly all actives have a fitted effect of over 45% in size
HCV inhibitor: inhibitors of hepatitis C virus infection; Huh7.5.1 HCVcc-Cre infection, luciferase reporter, 44 h; Potency, µM (doses to about 41.8 µM), for inactives: at the top dose activity change, negative = inhibition, usual class: inhibitors; 340,000 compounds, 3.4% hits; further: potency means the concentration at half of the fitted maximal effect
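Infectious HCV cell culture screen: compound-treated cells (1,000/well, pre-plated 4 h) are infected with HCVcc-Cre at roughly 0.5 moi and grown 44 h. Infection is quantified by luciferase signal after 15 min substrate incubation at room temperature.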
AmpC inh detg: inhibitors of E. coli AmpC beta-lactamase with detergent. AmpC hydrolysis of nitrocefin, absorbance 480 nm, 0.01% Triton. Potency, µM (top dose mostly 114 µM), for inactives: top-dose activity change, negative = inhibition, actives largely listed as inhibitors. 370,000 compounds, 0.041% hits. AID 485294;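 further: potency means the concentration at half of the fitted maximal effect; 0% = no-compound wells and -100% = no-enzyme wells; nearly all actives have a fitted effect of over 25% in size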
Target sequence (P00811 whole entry, looked up): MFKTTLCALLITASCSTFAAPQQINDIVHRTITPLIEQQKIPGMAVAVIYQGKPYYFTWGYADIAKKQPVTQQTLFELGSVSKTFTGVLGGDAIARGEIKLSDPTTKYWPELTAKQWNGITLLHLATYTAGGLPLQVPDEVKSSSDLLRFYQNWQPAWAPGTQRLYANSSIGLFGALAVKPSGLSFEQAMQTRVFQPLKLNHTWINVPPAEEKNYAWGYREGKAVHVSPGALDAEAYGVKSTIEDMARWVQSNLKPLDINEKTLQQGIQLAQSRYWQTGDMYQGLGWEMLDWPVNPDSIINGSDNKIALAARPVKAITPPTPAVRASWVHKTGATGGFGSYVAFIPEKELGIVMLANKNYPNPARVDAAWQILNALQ
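AmpC (5.3 nM in the dispensed reagent) in 20 mM phosphate pH 7.0 with 0.01% (detergent screen) or 0.0001% Triton X-100 was preincubated with compounds for 15 min at room temperature. Nitrocefin was then added from an 800 uM solution, and hydrolysis was followed at 480 nm.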
AmpC no deterg: inhibitors of E. coli AmpC beta-lactamase without detergent. P00811. AmpC nitrocefin hydrolysis, absorbance 480 nm, 0.0001% Triton. Potency, µM (highest dose often 57.1 µM), for the others: at the top dose activity change, negative = inhibition, most hits filed as inhibitors. 330,000 compounds, 0.52% hits. AID 485341;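 further: potency means the concentration at half of the fitted maximal effect; plate controls were no compound for no effect and no enzyme for full effect; nearly all actives have a fitted effect of over 20% in size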
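20 mM phosphate pH 7.0 + 0.01% (detergent screen) or 0.0001% Triton X-100; 5.3 nM AmpC reagent; cpd preinc 15 min RT; nitrocefin (800 uM stock) to start; A480 q20 s × 4 min; Activity was normalised to no-enzyme and no-compound control wells.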
HCMV antiviral: blocks human cytomegalovirus replication; HFF cells, HCMV-luciferase reporter, 72 h; stronger effect = lower value; activity change, negative = inhibition, % at 57.5 µM; 410,000 compounds, 4.5% hits; in the data active means activity change below about -60%; inconclusive means no clear call, values can overlap the other calls; inactive means above about -39%
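Steps: HFFs plated, 16 h 37C; compounds added; HCMV-luciferase added to MOI 1 PFU/cell; 72 h 37C; OneGlo reagent, 5 min room temperature; luminescence read, normalized to controls.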
The depositor's hits bear a star; u = inconclusive; x = no result shown; [ ] = dose if it differs, or a comment. Unless noted, the call rests on the fitted dose curve; in most records, active means well fitted curve in the direction sought with a large enough effect; inconclusive means small, poorly fitted or top-dose-only effect, or another doubt; inactive means no such curve, though single readings can be large; an effect the other way counts as inactive or inconclusive. Unless noted, on the % scale 0 is the no-effect control and ±100 the full control effect.

SMILES	FMDV antiviral	HCV inhibitor	AmpC inh detg	AmpC no deterg	HCMV antiviral
CCN(CC)C(=O)[C@H]1C[C@H](CC(=O)NCCCN(C)C)C(=O)N2CCc3c([nH]c4cc(CCC(=O)N(C)C)ccc34)[C@]12C	6%	2%	x	0%	28
Cc1nn(CCC(=O)NCc2cccc(Br)c2)c(=O)c2nn(-c3ccccc3)c(C)c12	-9%	x	u	x	-8
O=c1ccnc2n1COCS2	-4%	22%	5%	-5%	-100*
Cc1cccc(-n2ncc3c2CCCC3NC(=O)CCc2ccncc2)c1C (stereo unspecified)	u	u	-12%	5%	0
Cc1ccc(-n2nnc(-c3nsc(NC(=O)c4ccccc4C)n3)c2C)cc1Cl	-9%	x	7%	x	-99*
Cc1ccc(/C=C/c2nc3ccccc3[nH]2)cc1	8.9µM*	x	2%	x	-91*
CN(Cc1cnc2ccccn12)C(=O)c1cc(NC(=O)c2ccccc2)cc2ncn(C3CCCC3)c12	-8%	x	x	x	x
Cc1cc(/C=C2/C(=O)NN(c3ccccc3)C2=O)c(C)n1-c1ccc(O)cc1	18µM*	u	-8%	u	-86*
O=[N+]([O-])c1ccc(CSc2nc3ncc(Br)cc3[nH]2)cc1	16%	-2%	2%	-21%	-62*
CC(=O)c1ccc(F)c(-c2cc(C)cc3c2OC(CNC(=O)C2CCCCN2C)C3)c1 (stereo unspecified)	-14%	x	x	x	x
Clc1ccc(CSc2nnc(-c3ccc4c(c3)OCO4)o2)cc1	1%	-6%	-2%	-25%	13
CC(C)(CC(=O)NCc1ccc(Cl)cc1Cl)CC1=NS(=O)(=O)c2ccccc2N1	u	x	9%	x	-89*
Nc1nccc(SCc2ccc(Cl)cc2Cl)n1	-16%	-21%	x	x	-15
S=c1[nH]nc(-c2ccco2)n1-c1ccc(Cl)cc1	0%	13%	9%	-15%	-61*
N#Cc1ccc(S(=O)(=O)N2CCCCC2c2cc(C(=O)Nc3cccc4c3CCCC4)no2)cc1 (stereo unspecified)	-10%	x	x	x	2
COc1ccc(C2=Nc3ccccc3N(C(=O)c3ccc4c(c3)OCO4)C2C(=O)NCc2ccccc2)cc1 (stereo unspecified)	21%	x	x	x	-71*
CCOC(=O)c1sc(NC(=O)Nc2ccccc2Cl)cc1C	-1%	u	u	-33%	-74*
COc1ccc(CCNC(=O)CCCc2nnc3n(C)c(=O)c4sccc4n23)cc1OC	24%	7%	-1%	0%	-22
CCC1CN(C(=O)Nc2ccccc2F)c2cc(C)ccc2O1 (stereo unspecified)	-17%	x	12%	x	11
CC1Sc2ccc(S(=O)(=O)CCC(=O)N3CCN(c4ccccc4)CC3)cc2NC1=O (stereo unspecified)	u	u	u	17%	u
Cc1cc(Cl)ccc1N(CC(=O)N(C)Cc1ccccc1)S(C)(=O)=O	-13%	x	x	x	5
O=C(Nc1ccc(F)cc1)Nc1nnc(-c2ccncc2)s1	u	25µM*	0%	-27%	-95*
COc1ccccc1Nc1nnc(SCC2CCCCO2)s1 (stereo unspecified)	-48%	7.9µM*	0%	5%	90
CS(=O)(=O)N1CCN(C(=S)NCc2ccc(Cl)cc2)CC1	-5%	0%	u	-19%	-40
CC(C)(C)c1ccc(C(=O)NC(=S)Nc2sc3c(c2C#N)CCC3)cc1	-25%	u	8%	7%	-38
SMILES	FMDV antiviral	HCV inhibitor	AmpC inh detg	AmpC no deterg	HCMV antiviral
Cc1ccc(NC(=O)Nc2cn(C)c(=O)c3ccccc23)c(Cl)c1	u	x	15%	x	0
O=C(c1cnc(N2CCN(c3ccccn3)CC2)c2ccccc12)N1CCN(c2cccc(Cl)c2)CC1	8.9µM*	5µM*	-4%	46%	-94*
CCCCc1c(-c2cccc(Cl)c2)ncn1CCc1ccccc1OC	22µM*	x	x	x	-80*
CCC(C)NC(=O)Cn1c(=O)n(Cc2ccc(C(=O)NCc3ccccc3OC)cc2)c(=O)c2ccccc21 (stereo unspecified)	-14%	x	26%	x	-13
O=C(Nc1cc(S(=O)(=O)Nc2ccc(Cl)cc2)ccc1N1CCCCC1)c1ccc(F)cc1	26%	7.1µM*	2%	-27%	-64*
O=S(=O)(c1ccc(S(=O)(=O)N2CCN(C3CCCCC3)CC2)cc1)N1CCCCCC1	-6%	18%	-10%	-8%	8
COc1ccc(CCNC(=O)c2cc3c(=O)n(C)c4ccccc4c3n2C)cc1OC	u	19%	1%	9%	21
Fc1ccccc1-c1nc(NCc2ccco2)c2ccccc2n1	-29%	-25%	-4%	-33%	-81*
Oc1c(C(c2ccccn2)N2CCCCC2)cc(Cl)c2cccnc12 (stereo unspecified)	-28%	10µM*	u	-14%	44
Cc1ccc(C(=O)COc2ccccc2C(=O)Nc2ccccc2)cc1	u	16µM*	-10%	-21%	19
COc1cc(/C=N/NC(=S)NC2CC3C=CC2C3)cc(OC)c1OC (stereo unspecified)	u	u	-2%	-11%	-61*
Cc1cccc(N2CCN(S(=O)(=O)c3ccc4c(c3)CCCN4C(=O)C3CCC3)CC2)c1C	u	14µM*	-10%	-4%	u
CC(=O)N(CN1C(=O)CCC1=O)c1ccc(Cl)c(Cl)c1	11µM*	8%	5%	0%	-66*
Cc1ccc(C)c(NC(=O)C(OC(=O)c2ccc(NC(=O)CC#N)cc2)c2ccccc2)c1 (stereo unspecified)	-10%	-13%	2%	-57%	-3
COc1ccc2c3c(n(C)c2c1)[C@@H](CO)N(C(C)=O)CC31CN(Cc2nccs2)C1	x	x	x	x	5
CC1CCN(C(=O)CCn2c(=O)oc3ccc(Cl)cc32)CC1	-4%	x	x	x	-6
CCN1C(=O)c2ccccc2Sc2ccc(NC(=O)N3CCN(c4cc(C)ccc4C)CC3)cc21	-24%	x	-1%	x	-61*
CCOC(=O)c1sc2ccc(S(=O)(=O)N3CCOCC3)cc2c1N	u	-10%	0%	-5%	-62*
Cc1n[nH]c(C)c1N1C(=O)c2cccc3c(Br)ccc(c23)C1=O	-2%	u	-7%	25%	-3
COc1ccc(NC(=O)c2ccco2)cc1NC(=O)COc1cc(C)ccc1C(C)C	u	x	5%	x	-79*
Cc1ccc(NCCN(C)C)c2c(=O)c3cc(O)ccc3sc12	-23%	10µM*	x	x	-99*
O=C(Cn1cc(SCc2cccc(Cl)c2)c2ccccc21)N1CCCCCC1	6%	x	16%	x	-26
COc1ccc(-c2cccc3c2OC(CNC(=O)c2ccc4c(c2)OCO4)C3)nn1 (stereo unspecified)	31%	x	x	x	x
COc1ccc(OC)c(C(C(=O)NC2CCCCC2)N(C(=O)c2snc(C(N)=O)c2N)c2ccccc2OC)c1 (stereo unspecified)	-22%	0%	0%	23%	-61*
